Data reported in PubChem BioAssay AID463173 (ICCB-Longwood Screening Facility, Harvard Medical School, 2010).
In all, about 52,000 compounds went through this assay and about 4,300 (8.3%) were called active. This excerpt belongs to a sample that is enriched for actives. A number with no mark means an inactive call. No stated cut-off is given here; in the data, active means survival mostly below about 52% (no sharp cut-off); inactive means mostly above about 56%.

system: DeltatarO mutant; assay: S. aureus survival, RN4220 and DeltatarO strains – OD600, teichoic acid synthesis inhibitors, primary screen (AID 463173); settings: S. aureus RN4220 wild type/DeltatarO growth, OD600, 18 h, hits give low values, screened at 18.75 µg/mL (by protocol)

Structure (SMILES)	survival
N=c1n(CCO)c2ccccc2n1CCOc1ccc(F)cc1	40% (active)
CCOC(=O)c1cccc(NC(=O)N2CC(CC)Oc3ccccc32)c1 (stereo not given)	54%
CCCOc1ccc(C2c3c(-c4ccccc4O)n[nH]c3C(=O)N2Cc2cccnc2)cc1 (stereo not given)	3% (active)
CCOC(=O)c1ccc(NC(=O)CCn2c(=O)c3cccn3c3ccccc32)cc1	91%
COc1cc(C(=O)NCC(c2ccco2)S(=O)(=O)c2cccs2)cc(OC)c1OC (stereo not given)	91%
CCOc1ccc(-c2oc3ccc(C)cc3c(=O)c2O)cc1	91%
CCCC(=O)C1=C(O)C(C(=O)OC)C(C)(C)CC1=N (stereo not given)	95%
COc1cccc(/C=C(\C#N)C(=O)Nc2ccc(NC(C)=O)cc2)c1OC	89%
CCC(C)NC(=O)c1ccc2c(c1)N(Cc1ccccc1F)C(=O)c1ccccc1S2=O (stereo not given)	64%
Cc1nc2sccn2c(=O)c1S(=O)(=O)Nc1cc(C(F)(F)F)ccc1Cl	69% (active)
COC(=O)c1cc(S(=O)(=O)N2CCN(c3ccc(F)cc3)CC2)cn1C	-5% (active)
CCN(C(=O)c1cnc(N2CCOCC2)c2ccccc12)c1cc(C)ccc1C	94%
CN(CC(=O)NCc1ccccc1Cl)S(=O)(=O)c1ccc2c(c1)c(=O)n(C)c(=O)n2C	130%
CCc1cccc(NC(=O)CCc2c(C)nc3c(c2C)c(=O)n(C)c(=O)n3C)c1	93%
CCc1cccc(NS(=O)(=O)c2ccc3c(c2)n(C)c(=O)c(=O)n3C)c1	73%
CCN(CC)CCCNC(=O)Cn1nc(N2CCN(c3ccccc3OC)CC2)ccc1=O	75%
COc1cccc(-c2cnc(NCc3ccccc3Cl)n2C)c1	51%
CCOc1ccc(CCNC(=O)c2cn(C)c3ccc(S(=O)(=O)N4CCCCCC4)cc3c2=O)cc1OCC	61%
Cc1ccc2nc(-c3cccnc3)c(Nc3ccc(C(C)C)cc3)n2c1	94%
O=C(NC(=O)c1ccccc1)Nc1ccc(-n2nc(C(F)(F)F)cc2C(F)(F)F)cc1	173%
CCN(CC)c1ccc2cc(-c3nnc(-c4cccc(Cl)c4)o3)c(=O)oc2c1	69%
Cc1ccccc1NC(=O)N1CCCC(c2nc(-c3ccc(F)cc3)no2)C1 (stereo not given)	93%
CCOc1ccc(CCNC(=O)c2cc3c(=O)n(C)c4ccccc4c3s2)cc1OCC	56%
O=C(NC1CCN(CC(=O)N2CCOCC2)CC1)C1CCCCC1	95%
CCOC(=O)c1c(C)[nH]c(CCC(=O)NCc2ccc(N(C)C)cc2)c1C	83%
CCCc1nc2sc3c(N4CCCCC4)ncnc3c2c2c1CCCC2	12% (active)
CC(=O)c1cccc(-n2c(CCC(=O)O)ccc2-c2ccccc2)c1	74%
COc1ccccc1CNC(=O)CSc1ncc2c(n1)-c1ccccc1N(Cc1ccc(C)cc1)S2(=O)=O	64%

Structure (SMILES)	survival
O=C(CC1N=C2c3ccccc3N=C(SCC(=O)Nc3ccccc3F)N2C1=O)NCc1ccc2c(c1)OCO2 (stereo not given)	73%
COc1cccc(-c2[nH]c3c(c2-c2c(-n4cccc4)n(C)c(=O)[nH]c2=O)c(=O)[nH]c(=O)n3C)c1	63% (active)
Cc1ccc(Nc2ncc(C(=O)N3CCN(c4ccc(F)cc4)CC3)c3ccccc23)cc1Cl	76%
Cc1ccc(NC(=O)C2CCC(CNS(=O)(=O)c3ccc4c(c3)C(C)(C)C(=O)N4C)CC2)cc1 (stereo not given)	67% (active)
Cc1ccc(Cn2c(=O)n(CCCCC(=O)NCCc3ccc(Cl)cc3)c(=O)c3ccccc32)cc1	96%
CCCCSCc1ccc(C(=O)O)o1	77%
COCCCNC(=O)C1CCN(C(=O)c2cc3sccc3n2Cc2ccc(Cl)cc2)CC1	59%
CNC(=O)c1cc2c(n(-c3ccc(C)cc3)c1=O)CC(C)(C)CC2=O	93%
Cc1oc(-c2ccc(C(=O)NCc3ccccc3F)cc2)nc1COc1ccccc1	77%
Cc1nc2cccnc2n1-c1cccc(C(=O)NCCc2ccc(S(N)(=O)=O)cc2)c1	85%
CC1CCCCN1CCCNC(=O)c1[nH]c2ccccc2c1Sc1ccc(Cl)cc1 (stereo not given)	1% (active)
N#Cc1ccc(NC(=O)C2Cc3ccccc3CN2S(=O)(=O)c2ccc(F)cc2)cc1 (stereo not given)	54%
COc1cccc(CNC(=O)CSc2n[nH]c(-c3ccccc3Cl)n2)c1	60%
Cc1ccc(CNC(=O)CSc2nc3ccccc3nc2Cc2ccc(C)cc2)cc1	71%
CCN(CC)C(=O)c1sc2c(c1C)c(=O)n(-c1ccc(Cl)c(Cl)c1)c(=O)n2Cc1cc(=O)n2c(C)cccc2n1	32% (active)
CCCCNC(=O)C1CCN(Cc2cccc(OC)c2O)CC1	78%
CCOC(=O)c1cnc2ccccc2c1Nc1ccc(N2CCOCC2)cc1	63%
CN(C)c1ccc(C(CNC(=O)c2ccccc2Cl)N2CCCC2)cc1 (stereo not given)	81%
CCCOc1ccc(C2C3CN(CC)CC=C3C(C#N)=C(N)C2(C#N)C#N)cc1OC (stereo not given)	0% (active)
CC(C)(C)OC(=O)N1CCC(c2c(C(=O)N3CCN(c4ncccn4)CC3)cnn2-c2ccccc2)CC1	94%
COc1cc(C(=O)n2nc(-c3ccco3)nc2NCc2ccc(Cl)cc2)cc(OC)c1OC	82%
Cc1ccccc1Nc1c(-c2ccc(N3CCOCC3)cc2)nc2ncccn12	83%
O=C(Nc1nnc(S(=O)(=O)N2CCCCCC2)s1)c1ccccc1	38% (active)
COc1cc(OC)c(N(C)C(=O)Cn2ncc3c([nH]c4ccccc43)c2=O)cc1Cl	91%
O=C(Cc1cccs1)Nc1c(C(=O)Nc2ccc(F)cc2)oc2ccccc12	94%
O=C(NCCO)c1ccc(-c2nnc(Nc3ccc(OC(F)(F)Cl)cc3)c3ccccc23)cc1	72%
CSc1ncc(Cl)c(C(=O)Nc2ccc(S(=O)(=O)N3CCCC(C)C3)cc2)n1 (stereo not given)	79%
